Results as given in PubChem BioAssay AID493192 (National Center for Advancing Translational Sciences (NCATS), 2011).
Records with an inconclusive call do not appear. Entries that show only a call come without a potency. The source made the active and inactive calls. Calls follow the shape of the dose curve; as a rule, active = well fitted activation curve with a large enough effect; inconclusive = small, poorly fitted or top-dose-only effect; inactive = no such curve, though single readings can be large or run the other way.
Potency is read from the fitted curve at half-maximal effect.

Assay: qHTS Assay for Identifying a Potential Treatment of Ataxia-Telangiectasia: Hit Validation;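 also: phospho-KAP1 level by AlphaLISA as a proxy for ATM-like kinase activity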
Conditions: Ataxia-telangiectasia cell-based hit validation qHTS, in ATM-null A-T patient fibroblasts; series mostly up to 76.9 µM
Outline: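 KAP-1 phosphorylation was read by AlphaLISA as a measure of ATM-like activity in ATM-null F2112 fibroblasts. Compounds spanned up to 76.7 uM final, with 60 min exposure at 37C and a 6 hr detection incubation at 25C.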
With `CNC(=O)c1ccc(-c2sc3nc(N4CCOCC4)c4c(c3c2N)CC(C)(C)OC4)o1` the Potency was 29.2 µM (active). In the case of `Cc1ccc2c(c1)sc(=NC(=O)C1CC1)n2C`, the Potency is reported as 18.4 µM (active). In the case of `COc1cc(C(=O)NCCC(=O)NCCCN2CCCCC2)cc(OC)c1OC`, the Potency is reported as “inactive”. In the case of `FC(F)(F)c1cccc(OCC2CNC(=S)O2)c1` (configuration not stated), the Potency is reported as “inactive”. In the case of `COc1ccc(C(=O)CSc2nc3ncccc3[nH]2)cc1OC`, the Potency is reported as “inactive”. With `CC1CC(C)CN(C(=O)COC(=O)c2c[nH]c3ccccc23)C1` (configuration not stated) the Potency was “inactive”. With `O=C(C(c1ccccc1)c1ccccc1)N1CC[C@@]2(O)CCCC[C@H]2C1` the Potency was “inactive”. For `CC(C)(CO)NC(=O)c1ccc2c(c1)C(=O)c1ccccc1-2`, the Potency was “inactive”. For `CNC(=S)N(CCc1c(C)[nH]c2ccc(Cl)cc12)Cc1cccnc1`, the Potency was “inactive”. In the case of `CC1CCCC(C)N1CCCNC(=O)Cn1ncc2c3ccccc3n(C)c2c1=O` (configuration not stated), the Potency is reported as 23.2 µM (active). For `CC1Cc2ccccc2N1C(=O)CSc1nnnn1-c1ccc2c(c1)OCCO2` (configuration not stated), the Potency was “inactive”. In the case of `CCOc1ccc(NC2=CC(=O)CCC2)cc1`, the Potency is reported as “inactive”. With `COc1ccc(C2c3ccc(O)cc3Oc3ncn(CC(C)C)c(=N)c32)cc1` (configuration not stated) the Potency was “inactive”. In the case of `Brc1c(C[n+]2ccccc2)nc2ccccn12`, the Potency is reported as “inactive”. For `CCc1ccc(NC(=O)N[C@H](C(=O)O)C(C)CC)cc1` (some centres not stated), the Potency was “inactive”. For `O=C(CCC(=O)c1ccc(F)cc1)Nc1cccc(Br)c1`, the Potency was “inactive”. With `COc1ccc2nc(NCCCNC(=O)c3cc(OC)c(OC)c(OC)c3)c(C#N)cc2c1` the Potency was “inactive”.
